# Laboratory results reported in ChEMBL document CHEMBL3988442, “University of Dundee, Small-Polar-MMV Screening Library” (2021).
# The whole screen tested about 66,000 compounds, of which about 960 (1.5%) showed an effect of 50% or more. Many of the other results were omitted from the sample, so strong results are more common in it than they were.
# Tested on: Trypanosoma brucei
# Assay: Trypanosoma brucei 72 hour study
# Type: functional, organism-based
# Design: scale not given: in the data most compounds retested in dose-response had high values
compound,measurement,setting,value
Cc1ccc(NC2CCN(C(=O)CCc3ccncc3)CC2)nn1,Percent Effect,"30.3 µM, […]",5.448%
same,Percent Effect,"10 mM, 10 mM as filed; unlikely as a test dose",-59.85%
CC(CNCc1ccc2c(c1)n(C)c(=O)n2C)Oc1ccccn1.Cl (stereo unspecified),Percent Effect,"30 µM, 30.03 µM",-26.55%
CCn1nc(C)c2ccn(CC(=O)NC3CC3)c(=O)c21,Percent Effect,"30 µM, 30.03 µM",-19.49%
c1ccc(-c2nc(CNCCn3cccn3)cs2)nc1,Percent Effect,"30.3 µM, […]",-32.04%
CCn1ncc(CN2CCCC(n3c(=O)oc4ccccc43)C2)c1C.Cl (stereo unspecified),Percent Effect,"30.3 µM, […]",17.06%
CCc1ccc(C(=O)Nc2ccc3c(c2)N(C)CCN(C)C3)o1,Percent Effect,"30 µM, 30.03 µM",-2.445%
CCN1CCOCC2(CCCN(C(=O)c3ccccc3F)C2)C1.O=C(O)C(F)(F)F (stereo unspecified),Percent Effect,"30.3 µM, […]",-73.72%
CO[C@H]1CC[C@H]2[C@H]1OCCN2Cc1ccc(F)c(F)c1.O=C(O)C(F)(F)F,Percent Effect,"30.3 µM, […]",-36.53%
CCN1CC2(CC1=O)CN(Cc1cnn(C)c1)CCN(C(=O)N(C)C)C2.O=C(O)C(F)(F)F (stereo unspecified),Percent Effect,"30 µM, 30.03 µM",-27.29%
CC(=O)NCC1CCN(C(=O)c2c(C)[nH]c3ccc(Cl)cc23)CC1,Percent Effect,"30.3 µM, […]",4.898%
C[C@@H](CO)Nc1nccc(-c2cnc3sc(Cl)cn3c2=O)n1,Percent Effect,"30.3 µM, […]",8.201%
CCc1nc(C)c(C(=O)NCC2COc3cc(OC)ccc3C2)o1 (stereo unspecified),Percent Effect,"30 µM, 30.03 µM",22.43%
O=C1CCCCN1CCc1nc(-c2cccnn2)no1,Percent Effect,"30 µM, 30.03 µM",-7.651%
CC(C)CNC(=O)[C@H]1C[C@@H]2CN(C(=O)NCCc3ccccc3)C[C@H]1O2,Percent Effect,"30 µM, 30.03 µM",5.175%
O=S1(=O)CCC(S(=O)(=O)c2cccc(S(=O)(=O)N3CCOCC3)c2)C1 (stereo unspecified),Percent Effect,"30 µM, 30.03 µM",-4.748%
Fc1cccc(CN2CCC[C@H](Cn3nnc(-c4ccccn4)n3)C2)c1,Percent Effect,"30.3 µM, […]",-22.29%
Fc1ccccc1CN1CCC[C@H](Cn2nnc(-c3cccs3)n2)C1,Percent Effect,"30.3 µM, […]",82.08%
Fc1ccccc1CN1CCC[C@@H](Cn2nnc(-c3cccs3)n2)C1,Percent Effect,"30.3 µM, […]",-5.522%
COc1cccc(CN2CCCC3(CCN(C(=O)N4CCCC4)C3)C2)c1.O=C(O)C(F)(F)F (stereo unspecified),Percent Effect,"30.3 µM, […]",-29.29%
COCCC1(C(=O)O)CCCN(C(=O)c2cc(Cl)ccc2F)C1 (stereo unspecified),Percent Effect,"30.3 µM, […]",-11.98%
CCC(C)Sc1nncn1-c1ccc(OC)nc1 (stereo unspecified),Percent Effect,"30 µM, 30.03 µM",74.74%
COc1ccc(-n2cnnc2SCC(=O)N(C)C(C)C)cn1,Percent Effect,"30 µM, 30.03 µM",19.1%
COc1ccc(-n2cnnc2SCC(=O)NC(C)C)cn1,Percent Effect,"30 µM, 30.03 µM",21.81%
CCOC(=O)[C@]12CCCN(Cc3cccs3)C[C@H]1CN(C(C)=O)C2.O=C(O)C(F)(F)F,Percent Effect,"30.3 µM, […]",-10.51%
Cn1cc(N2Cc3nc(N4CCOCC4)ncc3C2=O)cn1,Percent Effect,"30.3 µM, […]",-24.66%
Cc1ccc(CNCc2ccc(-n3nc(C)cc3C)nc2)cc1,Percent Effect,"30 µM, 30.03 µM",-12.87%
COc1ccc(C)cc1CNCc1ccc(-n2nc(C)cc2C)nc1,Percent Effect,"30 µM, 30.03 µM",-31.15%
COc1cc(CNCc2ccc(-n3nc(C)cc3C)nc2)cc(OC)c1,Percent Effect,"30.3 µM, […]",5.745%
Cc1cc(C)n(-c2ccc(CNCc3cccc(C#N)c3)cn2)n1,Percent Effect,"30.3 µM, […]",62.16%
CNC(=O)COc1ccc(CNCc2ccc(F)cc2F)cc1,Percent Effect,"30 µM, 30.03 µM",4.908%
Cc1cc(C)n(-c2ccc(CNCc3ccc(F)c(F)c3)cn2)n1,Percent Effect,"30.3 µM, […]",53.31%
Cc1cc(C)n(-c2ccc(CNCc3ccc(F)cc3F)cn2)n1,Percent Effect,"30.3 µM, […]",61.76%
Cc1cc(C)n(-c2ccc(CNCc3ccc(OC(C)C)cc3)cn2)n1,Percent Effect,"30 µM, 30.03 µM",-15.45%
Cc1cc(C)n(-c2ccc(CNCc3ccc(C)o3)cn2)n1,Percent Effect,"30.3 µM, […]",8.783%
CCn1cc(-c2c(C)c(C3CCOC(C)(C)C3)nc(N)c2C#N)cn1 (stereo unspecified),Percent Effect,"30 µM, 30.03 µM",-13.96%
Cc1ccc(C(=O)N2CCC3(CC2)CCN(Cc2ccccn2)C3=O)o1.O=C(O)C(F)(F)F,Percent Effect,"30 µM, 30.03 µM",-16.24%
CCOCC(=O)N1CCOCC2(CCN(c3ncccn3)C2)C1.O=C(O)C(F)(F)F (stereo unspecified),Percent Effect,"30.3 µM, […]",-43.52%
Cc1cc(NC(=O)N(CCO)Cc2ccsc2)no1,Percent Effect,"30.3 µM, […]",3.821%
Cc1nc(CN2CC[C@@H]3O[C@@H](C(=O)N4CCOCC4)C[C@@H]32)cs1.O=C(O)C(F)(F)F,Percent Effect,"30.3 µM, […]",-22.53%
CN(CCOc1cccc(S(C)(=O)=O)c1)c1ccccc1,Percent Effect,"30 µM, 30.03 µM",-2.31%
CCC(CNc1ncnc2oc(C)nc12)Cc1ccccc1 (stereo unspecified),Percent Effect,"30.3 µM, […]",10.79%
CCCOc1ccccc1CCCNc1ncnc2oc(C)nc12,Percent Effect,"30.3 µM, […]",99.92%
CCCOc1ccc(Cl)cc1CNc1ncnc2oc(C)nc12,Percent Effect,"30.3 µM, […]",18.57%
CC(=O)N1CCN(Cc2ccsc2)CC2(CC(=O)N(C)C2)C1.O=C(O)C(F)(F)F (stereo unspecified),Percent Effect,"30.3 µM, […]",-65.69%
O=C(c1cc(Cl)c[nH]c1=O)N1C[C@@H]2CC[C@H](C1)N(Cc1ccccc1)C2,Percent Effect,"30 µM, 30.03 µM",-61.83%
CC(=O)N1N=C(COc2ccc(Cl)cc2)OC1c1ccccc1 (stereo unspecified),Percent Effect,"30 µM, 30.03 µM",-14.14%
CC(C)c1cc(NC(=O)c2cccnc2)[nH]n1,Percent Effect,"30.3 µM, […]",11.06%
same,Percent Effect,"10 mM, 10 mM as filed; unlikely as a test dose",-25.28%
CC(C)c1cc(NC(=O)c2ccc([S+]([O-])C(C)C)cc2)[nH]n1 (stereo unspecified),Percent Effect,"30.3 µM, […]",80.42%
same,Percent Effect,"10 mM, 10 mM as filed; unlikely as a test dose",77.43%
Cc1ccc(CC(=O)Nc2cc(C(C)C)n[nH]2)cn1,Percent Effect,"30.3 µM, […]",101.5%
same,Percent Effect,"10 mM, 10 mM as filed; unlikely as a test dose",101.9%
Cc1ccc(CC(=O)NCC(O)c2cc(Cl)cc(Cl)c2)cn1 (stereo unspecified),Percent Effect,"30 µM, 30.03 µM",-24.81%
CC(C)c1cc(NC(=O)c2ccc(C(=O)NC(C)(C)C)cc2)[nH]n1,Percent Effect,"30 µM, 30.03 µM",33.13%
CC(C)c1cc(NC(=O)c2ccc(NC3CC3)nc2)[nH]n1,Percent Effect,"30 µM, 30.03 µM",40.22%
CC(C)c1cc(NC(=O)c2ccncc2)[nH]n1,Percent Effect,"30.3 µM, […]",16.87%
same,Percent Effect,"10 mM, 10 mM as filed; unlikely as a test dose",-12.06%
Cc1ccc(C(=O)Nc2cc(C(C)C)n[nH]2)cn1,Percent Effect,"30 µM, 30.03 µM",54.96%
CC(C)c1cc(NC(=O)Cn2cnc3ccccc3c2=O)[nH]n1,Percent Effect,"30 µM, 30.03 µM",1.416%
NCc1cnn(-c2ccccc2C(=O)NCc2ccccn2)c1,Percent Effect,"30.3 µM, […]",5.478%
O=C(O)C(F)(F)F.O=C1CC2(CCN(Cc3ccco3)C2)CN1c1ccc2c(c1)OCO2 (stereo unspecified),Percent Effect,"30 µM, 30.03 µM",43.65%
CN(C)C(=O)CN1C(=O)CCC12CCN(Cc1cccn1C)CC2.O=C(O)C(F)(F)F,Percent Effect,"30.3 µM, […]",-2.653%
COc1ccc([C@@H]2CN(C(=O)CS(C)(=O)=O)C[C@H]2NC(C)=O)cc1,Percent Effect,"30 µM, 30.03 µM",-86.91%
CCOCC(=O)N1C[C@@H](NC(C)=O)[C@H](c2ccc(OC)cc2)C1,Percent Effect,"30 µM, 30.03 µM",-1.358%
COc1ccc([C@@H]2CN(C(=O)CCC(F)(F)F)C[C@H]2NC(C)=O)cc1,Percent Effect,"30 µM, 30.03 µM",98.96%
COc1cccc(CN2CCCC3(CCN(C(=O)c4ccco4)C3)C2)c1 (stereo unspecified),Percent Effect,"30.3 µM, […]",7.427%
Cc1cc(C)n(C2CN(CC(=O)N(C)Cc3cnn(C)c3)C2)n1,Percent Effect,"30 µM, 30.03 µM",17.09%
Cc1cc(C)n(C2CN(CC(=O)N(C)Cc3ccsc3)C2)n1,Percent Effect,"30 µM, 30.03 µM",62.05%
COc1cccc(CN(C)C(=O)CN2CC(n3nc(C)cc3C)C2)c1,Percent Effect,"30 µM, 30.03 µM",1.154%
O=C(O)C(F)(F)F.O=C([C@H]1C[C@H]2OCC[C@H]2N(Cc2ccc(F)cc2)C1)N1CCCCO1,Percent Effect,"30.3 µM, […]",-288.9%
Cc1ccc(CNC(=O)NCc2nccn2C)c(OC(C)(C)C)c1,Percent Effect,"30 µM, 30.03 µM",-10.65%
CCn1ccnc1CNCc1ccc(C)cc1OC(C)(C)C,Percent Effect,"30 µM, 30.03 µM",59.89%
Cc1ccc(CNCc2nccn2C)c(OC(C)(C)C)c1,Percent Effect,"30 µM, 30.03 µM",-9.651%
Cl.c1nc(N2CCOCC2)ncc1-c1cncn1CCCN1CCCCC1,Percent Effect,"30.3 µM, […]",-26.24%
CCn1cc(NC(=O)NCC(O)COc2ccccc2)cn1 (stereo unspecified),Percent Effect,10 µM,2.207%
Cc1ncc2c(n1)CN(CCCc1ccccc1)CC2,Percent Effect,"30.3 µM, […]",13.17%
same,Percent Effect,"10 mM, 10 mM as filed; unlikely as a test dose",-28.02%
COc1ccc(CN2CCc3nc(C4CCCCN4C)ncc3C2)cc1 (stereo unspecified),Percent Effect,"30 µM, 30.03 µM",-5.648%
CN1CCCCC1c1ncc2c(n1)CCN(Cc1ccc(Cl)c(F)c1)C2 (stereo unspecified),Percent Effect,"30.3 µM, […]",88.41%
CN1CCCCC1c1ncc2c(n1)CCN(Cc1ccccc1Cl)C2 (stereo unspecified),Percent Effect,"30 µM, 30.03 µM",-6.551%
CN1CCCCC1c1ncc2c(n1)CCN(Cc1ccc(F)cc1)C2 (stereo unspecified),Percent Effect,"30.3 µM, […]",42.96%
CN1CCCCC1c1ncc2c(n1)CCN(CCCc1ccccc1)C2 (stereo unspecified),Percent Effect,"30.3 µM, […]",98.5%
O=C(C1CCOCC1)N1C[C@H]2CCC[C@@]2(COc2ccccn2)C1.O=C(O)C(F)(F)F,Percent Effect,"30 µM, 30.03 µM",15.32%
Cl.Cn1nc(C2CCCN(Cc3cc(F)cc(F)c3)C2)c2nccnc21 (stereo unspecified),Percent Effect,"30.3 µM, […]",30.77%
CNC(=O)[C@@H]1C[C@@H](N)CN1C1CCN(c2ccccc2F)CC1,Percent Effect,"30.3 µM, […]",11.28%
CCNC(=O)[C@@H]1C[C@H](N)CN1C1CCN(c2ccccc2OC)CC1,Percent Effect,"30.3 µM, […]",99.36%
CNC(=O)[C@@H]1C[C@@H](N)CN1C1CCN(Cc2ccccn2)CC1,Percent Effect,"30.3 µM, […]",-17.78%
O=C(NCCCn1nc2ccccn2c1=O)Nc1ccccc1,Percent Effect,"30.3 µM, […]",-36.69%
OC(COCc1ccco1)CSc1nnc2ccccn12 (stereo unspecified),Percent Effect,"30.3 µM, […]",-18.97%
OC(COCc1ccco1)CN1CCC(Cn2cccn2)CC1 (stereo unspecified),Percent Effect,"30 µM, 30.03 µM",-22.56%
Cc1ccc(-n2c(C)nnc2SCC(O)COCc2ccco2)cc1 (stereo unspecified),Percent Effect,"30.3 µM, […]",100%
OC(COc1ccc(F)cc1)CN1CCC(c2ccn[nH]2)CC1 (stereo unspecified),Percent Effect,10 µM,90.5%
N#Cc1ccc(OCC(O)CN2CCC(c3ccn[nH]3)CC2)cc1 (stereo unspecified),Percent Effect,10 µM,5.752%
OC(COc1ccccc1)CN1CCC(c2ccn[nH]2)CC1 (stereo unspecified),Percent Effect,"30 µM, 30.03 µM",-29.13%
CN1[C@H](Cn2cccn2)C[C@@H]2CN(Cc3cccs3)CC[C@@H]21.O=C(O)C(F)(F)F.O=C(O)C(F)(F)F.O=C(O)C(F)(F)F,Percent Effect,"30.3 µM, […]",-3.772%
CN(C)CCn1c([C@H]2CCCO2)cc2cccnc21,Percent Effect,"30.3 µM, […]",1.858%
O=C(O)C(F)(F)F.O=S(=O)(C1CC1)N1CC[C@]2(C[C@@H](Oc3ncccc3F)CO2)C1,Percent Effect,"30 µM, 30.03 µM",13.6%
CC(C)CN1C[C@H]2CCN(c3ncccn3)CC[C@H]2S1(=O)=O.O=C(O)C(F)(F)F,Percent Effect,"30 µM, 30.03 µM",7.131%
Cc1cnc(N2CC[C@@H]3CN(CCC(C)C)S(=O)(=O)[C@@H]3CC2)nc1,Percent Effect,"30.3 µM, […]",13.68%
CCc1cnc(N2CC[C@@H]3CN(CCC(C)C)S(=O)(=O)[C@@H]3CC2)nc1.O=C(O)C(F)(F)F,Percent Effect,"30.3 µM, […]",50.26%
